Only some compounds are listed: those with a hit (about 1.6% of all), similar ones and a draw of the others.
KCNQ2 pot – KCNQ2 (rat) channel potentiation; B-score at 10 µM; CHO-K1 KCNQ2, FluxOR thallium flux fluorescence; hits give high values; O88943; actives 0.54% (n = 310,000);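 active = fluorescence ratio B-score at least 3 SD of library B-scores, with initial fluorescence B-score within 3 of them, cut at about 5.3 in these data; same plate scores as AID 2156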;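 also: B-score of peak minus minimum over baseline fluorescence ratio after K+ and Tl+ stimulus; positive B-score means potentiation of KCNQ2 with more thallium influx and brighter signal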
Target sequence (O88943 whole entry, looked up): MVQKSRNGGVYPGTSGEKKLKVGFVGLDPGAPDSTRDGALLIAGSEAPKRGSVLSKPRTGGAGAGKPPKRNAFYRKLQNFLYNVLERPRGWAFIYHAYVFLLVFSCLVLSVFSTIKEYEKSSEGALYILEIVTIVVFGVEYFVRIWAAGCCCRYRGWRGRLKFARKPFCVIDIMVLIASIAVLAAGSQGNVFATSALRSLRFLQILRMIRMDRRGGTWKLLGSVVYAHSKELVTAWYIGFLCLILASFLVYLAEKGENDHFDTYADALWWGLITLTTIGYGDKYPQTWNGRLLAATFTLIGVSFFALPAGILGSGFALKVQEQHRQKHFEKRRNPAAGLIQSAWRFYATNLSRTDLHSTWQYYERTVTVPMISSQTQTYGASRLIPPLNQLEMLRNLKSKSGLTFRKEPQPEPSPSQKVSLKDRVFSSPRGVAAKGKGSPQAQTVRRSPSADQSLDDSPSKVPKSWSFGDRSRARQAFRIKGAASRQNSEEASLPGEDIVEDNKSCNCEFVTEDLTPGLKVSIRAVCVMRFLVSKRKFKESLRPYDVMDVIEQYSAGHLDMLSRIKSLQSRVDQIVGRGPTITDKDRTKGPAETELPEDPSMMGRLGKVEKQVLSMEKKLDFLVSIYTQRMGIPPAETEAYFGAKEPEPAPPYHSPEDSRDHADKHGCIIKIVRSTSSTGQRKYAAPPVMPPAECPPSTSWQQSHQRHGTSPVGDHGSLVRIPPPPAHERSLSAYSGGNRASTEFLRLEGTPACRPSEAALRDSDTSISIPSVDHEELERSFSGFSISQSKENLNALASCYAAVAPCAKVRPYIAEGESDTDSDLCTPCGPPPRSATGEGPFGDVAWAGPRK
KCNQ2 block – blocks the rat KCNQ2 potassium channel. CHO-K1 KCNQ2, FluxOR thallium flux, 20 min; hits give low values. B-score at 10 µM. actives 1.1% (n = 310,000). AID 2156;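 active = fluorescence ratio B-score at most minus 3 library SDs, with starting brightness B-score within 2 library SDs, cut at about -5.5 in these data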
Kir21 confirm – confirmation of mouse Kir2.1 potassium channel inhibitors. Kir2.1-expressing cells, FluxOR thallium flux fluorescence; hits give low values. actives 41% (n = 2,300). AID 2032. Tl flux remaining, % of negative control (hits give low values), % at 10 µM. shares compounds with KCNQ2 pot;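 active = Primary-screen hit whose thallium flux fell at least 3 control SD below untreated wells in both duplicates, with normal baseline fluorescence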;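 also: 0% = blank wells without stimulus and 100% = stimulated no-compound controls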
HEK293 ctr – parental HEK293 activity in Kir2.1 inhibitor counter-screen | shares compounds with KCNQ2 pot | parental HEK293 cells, FluxOR thallium flux fluorescence; 0% = unstimulated blank wells | FluxOR signal as % of negative control (100 = no effect), % at 10 µM | AID 2105 | actives 19% (n = 2,300);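 active = dye signal at least 3 control SD above or below untreated wells in both duplicates, raw fluorescence within 3, either direction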;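 also: percent is based on the flux ratio of peak minus minimum fluorescence over baseline F0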
CHO-K1 ctr – alters thallium flux in parental CHO-K1 cells, KCNQ2 counter-screen; activity increase over 3SD of controls, % at 10 µM; FluxOR thallium flux fluorescence; zero = vehicle mean+3SD, 100% = vehicle-minus-blank window; actives 43% (n = 1,200); shares compounds with KCNQ2 pot;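 active = signal rise of at least 3 SD above the untreated control mean, in both duplicate wells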;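 also: counter screen of KCNQ2 potentiator hits so any rise reflects channel-independent effects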
KCNQ1 pot spec – human KCNQ1 counter-target activity of KCNQ2 potentiators; shares compounds with KCNQ2 pot; CHO KCNQ1 stable, FluxOR thallium flux fluorescence; beyond 3SD, as % of vehicle-control signal; activation over 3SD threshold, % at 10 µM; actives 28% (n = 1,200);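 active = fluorescence ratio rise of at least 3 SD of vehicle wells above their mean, in both replicate wells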;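 also: 0% = vehicle mean plus 3 SD and 100% = vehicle minus unstimulated blank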
KCNQ2 pot conf – confirmation of rat KCNQ2 potassium channel potentiators; actives 68% (n = 1,200); CHO-KCNQ2 cells, FluxOR thallium flux fluorescence; potentiation, less the hit threshold, % at 10 µM; AID 2287; shares compounds with KCNQ2 pot;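 active = fluorescence ratio rising 3 SD or more over the vehicle control mean in both replicates, plus primary screen hit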;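 also: peak minus minimum thallium fluorescence divided by baseline after K/Tl stimulus; 0% = vehicle mean plus 3 SD and 100% = vehicle minus unstimulated blank difference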
Kir21 spec – selectivity of KCNQ2 potentiators: effect on mouse Kir2.1 | HEK293 Kir2.1, FluxOR thallium flux fluorescence | shares compounds with KCNQ2 pot | activity over 3SD threshold, % at 10 µM | actives 2% (n = 1,200);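 active = fluorescence ratio rise of at least 3 SD above the vehicle-control mean, seen in both replicates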;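 also: 0% = vehicle mean plus 3 SD and 100% = vehicle minus no-stimulus blank window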
KCNQ2 W236L MoA – rat KCNQ2 W236L mutant potentiation by KCNQ2 potentiators. shares compounds with KCNQ2 pot. CHO KCNQ2-W236L, automated patch clamp current. current increase over 3SD of negative controls (%), hits give high values, % at 25 µM. actives 10% (n = 940);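 active = current increase at least 3 SD of the untreated controls above them in both duplicate recordings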
Starred values were filed as active, the others as inactive.

For COc1ccccc1OCC(=O)Nc1cccc(N(C)S(C)(=O)=O)c1 the results were KCNQ2 block inactive.
Screening Cc1cc(C)c(NC(=O)CC(=O)c2ccccc2)c(Cl)c1 returned KCNQ2 pot 1.9 and KCNQ2 block inactive.
Screening COc1ccc(CCN(C)C(=O)c2ccc(COc3ccccc3)o2)cc1OC returned KCNQ2 block inactive, Kir21 confirm 56%* and HEK293 ctr inactive.
For CCC1CCCCN1C(=O)NC(=O)c1ccccc1 (stereo unspecified) the results were KCNQ2 block inactive.
`O=C(N/N=C/c1ccc([N+](=O)[O-])o1)c1sc2ccccc2c1Cl` gave KCNQ2 pot 5.5*, KCNQ2 block inactive, Kir21 confirm inactive, HEK293 ctr inactive, CHO-K1 ctr 7.0*, KCNQ1 pot spec -24, KCNQ2 pot conf -15 and Kir21 spec -35.
For O=C(COC(=O)C1CCCC1)Nc1ncc(Cl)cc1Cl the results were KCNQ2 block inactive.
C=CCOc1cccc(CNc2cccc(C(=O)O)c2)c1 was read as KCNQ2 pot 2.1 and KCNQ2 block inactive.
CCC(=NCc1ccco1)c1c(C(F)(F)F)[nH]n(-c2nc3ccccc3s2)c1=O was read as KCNQ2 pot 7.8*, KCNQ2 block inactive, Kir21 confirm inactive, HEK293 ctr inactive, CHO-K1 ctr -7, KCNQ1 pot spec -12, KCNQ2 pot conf -19 and Kir21 spec -38.
Screening O=C(CCNS(=O)(=O)c1ccccc1)N1CCC(Cc2ccccc2)CC1 returned KCNQ2 pot 10*, KCNQ2 block inactive, Kir21 confirm inactive, HEK293 ctr inactive, CHO-K1 ctr 14*, KCNQ1 pot spec 88*, KCNQ2 pot conf 8.7*, Kir21 spec -36 and KCNQ2 W236L MoA inactive.
Screening COc1ccc(CN2C(=O)c3ccccc3C2=O)cc1C(=O)O returned KCNQ2 block inactive.
Cc1ccc(NC(=O)C[n+]2ccccc2)cc1C was read as KCNQ2 pot 0.86 and KCNQ2 block inactive.
For O=S(=O)(NCc1ccccn1)c1ccccn1 the results were KCNQ2 block inactive.
Cc1cc(C)n(-c2nc3ccccc3nc2N2CCN(C(=O)c3ccc(F)cc3)CC2)n1 was read as KCNQ2 block inactive.
CS(=O)(=O)N(CC(=O)N1CCCCC1)C1CCCCC1 was read as KCNQ2 pot 13*, KCNQ2 block inactive, Kir21 confirm inactive, HEK293 ctr inactive, CHO-K1 ctr -8, KCNQ1 pot spec -25, KCNQ2 pot conf -12 and Kir21 spec -23.
Screening C/C(=N\NC(=O)COc1ccccc1-c1ccccc1)c1ccccn1 returned KCNQ2 block inactive.
For CCc1ccc(S(=O)(=O)Nc2cccc(-c3ccc4nnc(C)n4n3)c2)s1 the results were KCNQ2 block inactive.
Screening CC(C)(c1ccccc1)c1ccc(OCCCN2CCNCC2)cc1 returned KCNQ2 pot 2, KCNQ2 block inactive, Kir21 confirm 50%* and HEK293 ctr inactive.
`COC(=O)[C@]1(C)N[C@H](c2ccc(SC3CCCCC3)c(OC)c2)[C@@H]2C(=O)N(C)C(=O)[C@@H]21` gave KCNQ2 block inactive.
Oc1ccc(Br)cc1-c1n[nH]c(=S)n1Cc1ccccc1 was read as KCNQ2 pot 11*, KCNQ2 block inactive, CHO-K1 ctr -1, KCNQ1 pot spec 28*, KCNQ2 pot conf 26* and Kir21 spec -86.
Screening N=c1n(Cc2ccc(Cl)cc2)c2ccccc2n1CC(O)COc1ccccc1 (stereo unspecified) returned KCNQ2 block inactive.
`COc1ccc(-c2ccc(CCC(=O)O)n2CC(=O)Nc2ccccc2C)cc1` gave KCNQ2 block inactive.
For CCCCn1c(-c2ccccc2)cnc1SCC(=O)NCCc1ccc(OC)c(OC)c1 the results were KCNQ2 block inactive, Kir21 confirm 56%* and HEK293 ctr inactive.
Screening COc1cccc(-n2c(SCC(=O)NCc3cccs3)nc3ccccc3c2=O)c1 returned KCNQ2 block inactive.
Cc1ccc(-c2nc3ccccn3c2NCc2ccc3c(c2)OCO3)cc1 was read as KCNQ2 block inactive, Kir21 confirm 76%* and HEK293 ctr inactive.
For CCOCC(=O)Nc1cc(C(=O)Nc2cc(C)cc(C)c2)ccc1Cl the results were KCNQ2 pot 1.4 and KCNQ2 block inactive.
`CCn1c(CC(=O)Nc2ccccc2)nnc1SCC(=O)Nc1ccccc1C(=O)OC` gave KCNQ2 pot 0.48 and KCNQ2 block inactive.
Screening Cc1ccc(-n2nnnc2C(Cl)c2nnnn2-c2ccc(C)cc2)cc1 returned KCNQ2 block inactive, Kir21 confirm 39%* and HEK293 ctr inactive.
For Cc1ccc(OCCCCN(C)Cc2ccccc2)c(Br)c1 the results were KCNQ2 block inactive.
For CC(C)(C)c1csc(NC(=O)c2ccc(Cl)s2)n1 the results were KCNQ2 pot 0.69 and KCNQ2 block inactive.
Screening O=C(N/N=C/c1ccc([N+](=O)[O-])o1)C1CC1 returned KCNQ2 block inactive.
For O=C(/C=C/c1ccc([N+](=O)[O-])cc1)/C=C/c1ccco1 the results were KCNQ2 pot -6.1, KCNQ2 block -6.1*, Kir21 confirm inactive and HEK293 ctr inactive.
For Cc1cc(=O)[nH]c(-c2ccccc2OC(F)(F)F)n1 the results were KCNQ2 block inactive.
Cc1ccc(-c2nc(C)sc2CC(=O)Nc2cccc(C)c2C)cc1 was read as KCNQ2 block inactive.

Screens deposited in PubChem BioAssay by Johns Hopkins Ion Channel Center.
